Test results taken from PubChem BioAssay AID504397 (Broad Institute, 2011).
Entries with a potency or affinity are not part of this list. Active and inactive are the calls of the source. The rule behind the calls is not given here.

Test: mammalian cell cytotoxicity, dose response, cytotoxicity control, plate reader, cherry-pick samples (AID 504397)
Details: plate reader viability; series mostly up to 35 µM

| Compound | outcome |
| --- | --- |
| CCOc1ccc(-n2c(SCc3ccc([N+](=O)[O-])cc3)nnc2-c2ccc(OC)cc2)cc1 | inactive |
| CCCOc1ccc(-c2c(C(=O)N/N=C/c3cccs3)nnn2-c2nonc2N)cc1 | inactive |
| COc1ccc(CN2CCN(C(c3ccc(F)cc3)c3ccc(F)cc3)CC2)c(OC)c1OC | inactive |
| CCOC(=O)c1cc(-c2ccccc2)sc1NC(=O)C(C)Sc1nnnn1C (stereo unspecified) | inactive |
| Cc1ccc(C(=O)c2c3ccc(C(F)(F)F)cc3nn2CCC(N)=O)cc1 | inactive |
| CC(C)c1c(C(=O)N/N=C/c2cccc3ccccc23)nnn1-c1nonc1N | inactive |
| Nc1nnnn1/N=C/c1ccccc1OCc1ccc(Cl)cc1Cl | inactive |
| COc1cccc(-c2c(C(=O)N/N=C/c3sccc3C)nnn2-c2nonc2N)c1 | inactive |
| O=c1c(-c2ccccc2)c(O)c2ccccc2n1-c1ccccc1 | inactive |
| CCn1cc(/C=C(\NC(=O)c2ccccc2Cl)C(=O)N2CCOCC2)c2ccccc21 | inactive |
| Cc1cccc(-c2nnc(SCc3ccc(C#N)cc3)n2Cc2ccco2)c1 | inactive |
| NC(=NCCCCCCN=C(N)/N=C(\N)Nc1ccc(Cl)cc1)/N=C(\N)Nc1ccc(Cl)cc1 | inactive |
| O=C(CCNS(=O)(=O)c1ccc2[nH]c(=O)oc2c1)NCc1ccccc1 | inactive |
| CN(C)CCN(C(=O)c1ccc2ccccc2c1)c1nc2ccc(Br)cc2s1 | inactive |
| Cc1csc2nc(=O)c3ccccc3n12 | inactive |
| Cc1ccccc1NS(=O)(=O)c1ccc(C(=O)NCC(c2ccccc2)N(C)C)cc1 (stereo unspecified) | inactive |

| Compound | outcome |
| --- | --- |
| CCOC(=O)[C@@H]1[C@H]2COc3ccc(Br)cc3[C@@H]2N2C(=O)N(c3cccc(Cl)c3)C(=O)[C@]12C | inactive |
| Cc1ccc(N=Cc2c(O)n(C)c(=O)n(C)c2=O)nc1 | inactive |
| O=C(Nc1sc2c(c1C(=O)c1ccc(Cl)cc1)CCCC2)c1cccnc1 | inactive |
| CC(=O)c1ccc(-c2ccc(C(=O)N3CCC(C(N)=O)CC3)o2)cc1 | inactive |
| Nc1nonc1-n1nnc(C(=O)N/N=C/c2ccoc2)c1CSc1ccccc1 | inactive |
| CCOc1ccc(N(Cc2ccc(OC)cc2)C(=O)c2ccco2)cc1 | inactive |
| O=C(COC(=O)c1ccccc1Cc1ccccc1)NC1CCS(=O)(=O)C1 (stereo unspecified) | inactive |
| CS(=O)(=O)Nc1ccccc1C(=O)NC1CC2CCC1C2 (stereo unspecified) | inactive |
| Nc1nonc1-n1nnc(C(=O)N/N=C/c2cccc(Cl)c2)c1CSc1ccc(Cl)cc1 | inactive |
| O=C(c1cc(-c2ccccc2)nc2ccccc12)N1CCN(c2ccccn2)CC1 | inactive |
| CC1CCN(Cc2c(C(=O)N/N=C/c3cccc(C(F)(F)F)c3)nnn2-c2nonc2N)CC1 | inactive |
| COc1ccc(-n2c(SCc3ccc([N+](=O)[O-])cc3)nnc2-c2ccc(C)cc2)cc1 | inactive |
| CN1C(=O)/C(=C/c2cccc(Cl)c2)Sc2ccc(C(=O)N3CCOCC3)cc21 | inactive |
| Cc1ccc2nc(N(CCN(C)C)C(=O)c3ccc4ccccc4c3)sc2c1 | inactive |
| O=C(Nc1ccc2c(c1)CCC2)c1ccccc1Br | inactive |
